The panel holds about 83,000 compounds, 20% with a hit somewhere; the sample as a whole holds those more often.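 Growth was measured after 48 h exposure to one concentration of compound in 96-well plates. Values under 10 count as active.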 Values without a mark were called inactive. Activity calls are given as the source filed them.
System: A498 renal
Assay: NCI-60 one-dose screen, 48 h (100 = growth as untreated, 0 = no growth, -100 = all killed)
Settings: 10 µM unless noted
Description: Growth inhibition of the A498 human tumor cell line is measured as a screen for anti-cancer activity. Cells are grown in 96 well plates and exposed to the test compound for 48 hours. Compounds are tested at a single concentration, which is 10^-5 M for most compounds. The reported endpoint is percent growth (GI% or GIPRCNT), where numbers from 0 - 100% represent growth inhibition, and numbers from -100% - 0 represent cell death. For example, a value of 40 represents 60% growth inhibition. A value of 0 means no net growth occurred over the course of the experiment. A value of -40 indicates 40% of cells at the beginning of the experiment died by the end of the experiment. A value of -100 means all cells are dead at the end of the experiment.
NCI-60 Human Tumor Cell Lines Screen was performed using the standard one-dose NCI protocol, which is described in more detail at https://dtp.cancer.gov/discovery_development/nci-60/default.htm.
Compounds with GIPRCNT values below 10 were considered active. Activity score was based on GIPRCNT using the following formula: […]
Score is 0 for GIPRCNT values of 100 or above, 50 for GIPRCNT values of 0, and 100 for GIPRCNT values of -100.

| Compound | growth |
| --- | --- |
| Nc1c(-c2nc3ccccc3c(=O)[nH]2)nnn1-c1ccc(Cl)cc1 | 57.4% |
| COc1ccc(-c2nc3sccn3c2/C=C/C(=O)c2c[nH]c3ccccc23)cc1 | 68.2% |
| O=C(Oc1ccc[nH]c1=O)c1cc([N+](=O)[O-])cc([N+](=O)[O-])c1 | 108% |
| COc1ccc(OC)c(/C=C2\COc3ccc(O)cc3C2=O)c1 | 100% |
| NC(=S)c1csc(CCNC(=O)c2ccccc2)n1 | 89.6% |
| C=C1C(=O)O[C@H]2[C@H]1CC/C(COC(=O)/C=C\C(=O)NCc1ccc(Cn3c(=O)sn(-c4ccc(OC)cc4)c3=O)cc1)=C\CC[C@@]1(C)O[C@@H]21 | 7.18% (active) |
| CCCCC1COc2cccc3c(SCC(=O)N(C)c4cccc(Cl)c4)cc[n+]1c23 (stereo not given) | 106% |
| C[C@H]1[C@H](C)CC[C@]2(C(=O)N3CCN(C)CC3)CC[C@]3(C)C(=CC[C@@H]4[C@@]5(C)C/C(=C/c6cccnc6)C(=O)C(C)(C)[C@@H]5CC[C@]43C)[C@H]12 | -83.2% (active) |
| C/C(=N\NC(N)=S)c1nc2ccc(Cl)cc2[nH]1 | 53.3% |
| C=C1C(=O)O[C@H]2[C@H]1CC/C(C(=O)NCCCCCCCCNC(=O)/C1=C/CC[C@@]3(C)O[C@H]3[C@H]3OC(=O)C(=C)[C@@H]3CC1)=C\CC[C@@]1(C)O[C@@H]21 | 107% |
| CCOC(=O)C1C(=O)C=C(c2cnccn2)CC1c1ccc(OC)c(OC)c1 (stereo not given) | 119% |
| NC(N)=N/N=C(/c1ccccc1)c1ccc(N)cc1 | 125% |
| CCOc1ccc2nc(-c3cccc(OCC(=O)NC(C)C)c3)nc(Nc3ccc(-c4cn[nH]c4)cc3)c2c1 | 46.7% |
| CCCCOc1ccc(NC(=O)n2nc(N=NN(C)C)c3ccc(Cl)cc32)cc1 | 100% |
| COc1cc(NC(=O)c2cccc(-c3cc(=O)c4c(OC)c(OC)c(OC)cc4o3)c2)cc(OC)c1OC | 57.4% |
| Cc1cc(=O)c2cc3nc(-c4cccnc4)oc3c(Br)c2o1 | 103% |
| CN(CCCCCCCCNc1ccnc2ccccc12)Cc1ccc(-c2ccc(-c3ccc(C#N)cc3)s2)cc1 | 50.2% |
| CN1C[C@@H](c2ccc(Cl)cc2)[C@]2(NC(=S)N(c3ccc(F)c(Cl)c3)C2=O)[C@@]12C(=O)NC1C=CC(Cl)=C[C@H]12 (stereo not given in full) | 66.8% |
| COc1cc(NC(=O)c2cc(O)c(CC=C(C)C)c(O)c2)cc2c1O[C@]1(C)CC[C@@H](O)C(C)(C)[C@H]1C2 | -2.7% (active) |
| CNC(=O)NCC1OC(n2cnc3c(NC(=O)Nc4ccccc4)ncnc32)C2OC(C)(C)OC12 (stereo not given) | 87.2% |

| Compound | growth |
| --- | --- |
| CC(C)c1ccc(C(=O)OC(=O)c2ccc(C(C)C)cc2)cc1 | 92.1% |
| Clc1ccc(-c2nnc(-c3ccco3)o2)cc1 | 103% |
| CC(C)n1nc(C#Cc2cccc(O)c2)c2c(N)ncnc21 | -84.9% (active) |
| O=C(Nc1ccccc1)c1sc(-c2cccc(C(F)(F)F)c2)cc1O | 51.2% |
| COc1cc2oc(-c3cccc(C(=O)Nc4ccc(C#N)cc4)c3)cc(=O)c2c(O)c1OC | 86.7% |
| O=C(NCOC(O)C(Cl)(Cl)Cl)NCOC(O)C(Cl)(Cl)Cl (stereo not given) | 77.1% |
| CCNCCNc1cc(-c2ccc(Cl)cc2)c(C#N)c2nc3ccccc3n12 | 2.87% (active) |
| Cn1nnnc1-c1ccc(N)cc1 | 108% |
| Cc1nc(Nc2ccc(NC(=S)Nc3ccccc3)cc2)c2ccccc2n1 | 100% |
| Nc1ccc2c(S(=O)(=O)O)ccc(S(=O)(=O)O)c2c1 | 116% |
| Cc1cc(NS(=O)(=O)c2ccccc2)c(OS(=O)(=O)c2ccccc2)cc1C | 89.2% |
| COc1cc2nc(Nc3ccc(F)cc3)nc(N)c2cc1OC | 63.6% |
| Cc1cnc(Nc2ccc(OCCN3CCCC3)cc2)nc1NCc1ccco1 | 71.5% |
| NS(=O)(=O)c1cnccc1-n1ccc(=O)c(S(N)(=O)=O)c1 | 85.4% |
| CNC(=O)c1cc(Oc2ccc3nc(Nc4cc(Cl)cc(Cl)c4)ccc3c2)ccn1 | 35.2% |
| COc1ccc(C(=O)/C=C/c2cc3c(c(OC)c2)OCC(=O)N3)cc1 | 94.3% |
| CCOC(=O)c1c(C)nc2c(c1N)/C(=C/c1cc(OC)c(OC)c(OC)c1)C(=O)N2c1ccc(OC)cc1 | 82.2% |
| N#Cc1c(N)n2c(nc1=Nc1ccc([N+](=O)[O-])cc1)sc1cc(Cl)ccc12 | 102% |
| CN(C)c1ccc(/C=C/c2c(F)cccc2F)cc1 | 77.2% |
| Cc1nc(Nc2ccc(NC(=S)Nc3ccccc3)cc2)nc2nc(Nc3cccc(Cl)c3)[nH]c(=O)c12 | 91.3% |

Reference: PubChem BioAssay (NCI)
